This passage reports survival results from PubChem BioAssay AID463173 (ICCB-Longwood Screening Facility, Harvard Medical School, 2010).

Among all 52,000 compounds or so, about 1,700 (3.3%) were called active. Rule as the data show it: active = survival mostly below about 52% (no sharp cut-off); inactive = mostly above about 56%. Many of the other results were omitted from the sample, so actives are more common in it than they were.

The experiment concerns Wild type. Kind of experiment: S. aureus survival, RN4220 and DeltatarO strains – OD600, teichoic acid synthesis inhibitors, primary screen (AID 463173). The settings on record: S. aureus RN4220 wild type/DeltatarO growth, OD600, 18 h, hits give low values, screened at 18.75 µg/mL (by protocol).
Turning to `CCOc1ccc(-c2cnc(NCc3ccc(OC)cc3OC)n2C)cc1`, the survival was 68% (inactive).
Turning to `CCC(C)NC(=O)C1CCN(C(=O)c2ccc(-n3ccc4ccccc43)s2)CC1` (configuration not stated), the survival was 55% (inactive).
Regarding `Cc1ccc(NC(=O)Cn2c(=O)n(Cc3ccco3)c(=O)c3ccc(C(=O)NC4CCCC4)cc32)c(C)c1`, the survival is 87% (inactive).
For `Cc1ccc(CCNC(=O)CCS(=O)(=O)c2cc3c(cc2Cl)NC(=O)CO3)cc1`, the survival is 91% (inactive).
On to `CCCOc1ccc(-c2nc3ccccc3c(=O)o2)cc1`, for which the survival was 70% (inactive).
The result for `CN(C(=O)c1c[nH]c2ccc(S(=O)(=O)Nc3cccc(C(F)(F)F)c3)cc2c1=O)C1CCCCC1` reads 71% (inactive).
`Cc1ccc(S(=O)(=O)c2cn(C)c3cc(N4CCCCC4)c(F)cc3c2=O)cc1`: the survival is 74% (inactive).
On to `COc1ccc(-c2cnc(NCc3ccc(C)cc3)n2C)cc1`, for which the survival was 108% (inactive).
The result for `C=CCc1ccccc1OCCSc1nc(-c2ccc(C(C)(C)C)cc2)nc2cc(=O)[nH]n12` reads 0% (active); that for `CCCN(CCC)C(=O)CSc1c2c(nc3ccc(Cl)cc13)CCCC2`, 52% (inactive).
In the case of `CCOc1ccc(-c2c(C)nn3c(C)c(C(=O)Nc4ccccc4C(=O)OC)cnc23)cc1OCC` it was -6% (active); in that of `O=C(Nc1ccccc1F)C(Cc1ccccc1)n1cccc1` (configuration not stated), 85% (inactive); in that of `O=C(COc1ccc(F)cc1)Nc1cccc(OCc2cc(=O)n3ccccc3n2)c1`, 73% (inactive).
In the case of `CCN(C(=O)Cn1nc(Cc2cccnc2)c2ccccc2c1=O)c1cc(C)ccc1C` it was 83% (inactive); in that of `O=C(Cn1c(=O)nc(-c2ccccc2)c2cc(Cl)ccc21)NCCc1ccccc1`, 69% (inactive).
With `COc1ccccc1C(=O)NC(=O)Nc1ccc(-c2cc(C(F)(F)F)nn2-c2ccccc2)cc1`, the survival was 5% (active).
In the case of `NC(=O)c1c(NC(=O)c2noc3c2CCCC3)sc2c1CCCC2` it was 73% (inactive).
The result for `COCc1nc2ccccc2n1CCOc1cccc(C)c1` reads 53% (inactive); that for `Cc1ccc(Sc2c(C)nn(C(=O)c3ccc(Br)cc3)c2C)cc1`, 13% (active); that for `COc1ccccc1N1CCN(C(c2ccccc2)c2nnc(-c3ccccc3Cl)o2)CC1` (configuration not stated), 0% (active).
`CCOC(=O)c1ccc(NC(=O)CSc2nnc(CNC(=O)c3ccc(OC)cc3)n2CC)cc1`: the survival is 134% (inactive).
On to `Cc1cc(C)c(S(=O)(=O)NCCc2sc3nc(-c4ccc(F)cc4)nn3c2C)c(C)c1`, for which the survival was 63% (inactive).
For `COc1ccc(C2=CC(c3cccc(C)c3)n3nnnc3N2)cc1` (configuration not stated), the survival is 71% (inactive).
In the case of `CCOCCc1nn2c(=O)cc(COC(=O)c3ccc(NC(=O)C(C)(C)C)cc3)nc2s1` it was 77% (inactive); in that of `CC(=O)N1CCCc2cc(S(=O)(=O)N(C)CC(=O)Nc3cccc(Cl)c3C)ccc21`, 68% (inactive); in that of `CCn1cc(S(=O)(=O)c2cc(C)cc(C)c2)c(=O)c2cc(F)c(N3CCCC3)cc21`, 129% (inactive).
The result for `Cc1cc(C)n2nc(-c3ccccc3)cc2n1` reads 116% (inactive).
The result for `COc1ccc2oc(=O)c(C(=O)Nc3cccc(C(=O)O)c3)cc2c1` reads 68% (inactive).
`CCOC(=O)c1c(C)n(-c2ccccc2)c2ccc(OC(=O)c3cccc(C)c3)cc12`: the survival was 50% (inactive).
`O=C(NCc1ccncc1)C1CCN(C(=O)c2cccc(Cl)c2)CC1`: the survival is 111% (inactive).
On to `O=C(CSc1nnc(-c2ccccc2)o1)N1CCCc2ccccc21`, for which the survival was 68% (inactive).
The result for `CCOc1cc(CNCCSc2nnnn2C)ccc1OCc1ccc(Cl)cc1Cl` reads -5% (active); that for `CCOc1ccc(CNC(=O)c2ccc3c(c2)nc2n3CCOC2)cc1OC`, 1% (active).
In the case of `Cc1ccc2c(c1)N(C(=O)Nc1cccc(C)c1C)CCO2` it was 89% (inactive).
With `CC(C)(C)OC(=O)N1CCC(c2c(C(=O)NCCN3CCc4ccccc4C3)cnn2-c2ccc(F)cc2F)CC1`, the survival is 81% (inactive).
As for `CCc1ccc(NS(=O)(=O)c2c(-c3ccccc3)csc2C(=O)OC)cc1`, the survival is 77% (inactive).
Turning to `COc1ccc(NC(=O)CSc2nc(-c3ccc(OC)cc3)[nH]c2-c2ccc(OC)cc2)cc1`, the survival was 76% (inactive).
Consider `CC1CCCN(C(=O)Cn2ncc3c([nH]c4ccccc43)c2=O)C1` (configuration not stated), for which the survival was 81% (inactive).
`COC(=O)c1ccccc1NC(=O)c1ccc(-c2nc(COc3ccccc3)c(C)o2)cc1`: the survival was 135% (inactive).
As to `Cc1cc(C)n2nc(CNS(=O)(=O)c3ccc(F)cc3)nc2n1`, the survival was 88% (inactive).
With `Oc1ccccc1-c1nc(/C=C/c2ccccc2)nn1-c1ccccc1`, the survival was 2% (active).
In the case of `CC(C)Cn1c(-c2ccccc2Cl)nc2ccccc21` it was 26% (active); in that of `Cc1ccc(NC(=O)CC(c2ccc(F)cc2)N2Cc3ccccc3C2=O)cc1C` (configuration not stated), 88% (inactive).
Regarding `Cc1ccc(C(=O)N/C(=C/c2ccco2)C(=O)Nc2nccs2)cc1`, the survival was 81% (inactive).
In the case of `COc1ccc(C2CC(=O)N(Cc3cccc(F)c3)c3ccccc3S2)cc1` (configuration not stated) it was 9% (active); in that of `CCn1cc(C(=O)Nc2cccc(Cl)c2)c2cc(OC)c(OC)cc2c1=O`, 76% (inactive).
For the compound `CCC(Oc1ccc(F)cc1)C(=O)Nc1nc2c(s1)CCCC2` (configuration not stated), the survival is 76% (inactive).
In the case of `COc1cc(Cl)c(C)cc1NC(=O)c1cnn(-c2ccc(C)cc2)c1-n1cccc1` it was 65% (inactive); in that of `COc1ccc(C2=Nc3ccccc3N(CC(=O)Nc3cccc(C(C)=O)c3)C(=O)C2)cc1`, 136% (inactive); in that of `Cc1ccc(CNC(=O)C(C)n2nc(C)c3sc4ccccc4c3c2=O)cc1` (configuration not stated), 105% (inactive).
On to `Cc1cn2c(=O)cc(COc3ccccc3NC(=O)c3ccco3)nc2s1`, for which the survival is 83% (inactive).
The result for `Cc1cccc(Cn2c(COc3ccccc3)nc3ccccc32)c1` reads -11% (active).
With `Cc1ccoc1C(=O)Nc1ccccc1C(=O)O`, the survival is 102% (inactive).
For the compound `COc1ccc(-c2noc(CN(C(=O)Cc3ccc(C)cc3)C(C)C)n2)cc1`, the survival was 5% (active).
On to `Cc1ccc(-c2cc(C(=O)O)n(Cc3ccccc3)n2)cc1`, for which the survival is 63% (inactive).
In the case of `CCOc1ccc(CCNC(=O)c2cc3c(s2)-c2ccccc2OC3)cc1OCC` it was 90% (inactive); in that of `COc1ccc(OC)c(NC(=O)CSC2=Nc3ccccc3C3=NC(CCC(=O)NCc4ccco4)C(=O)N23)c1` (configuration not stated), 70% (inactive); in that of `Cn1c(=O)c(=O)n(C)c2cc(N3CCOCC3)c(NS(=O)(=O)c3ccc(F)c(Cl)c3)cc21`, 63% (inactive).
On to `Cc1ccc(S(=O)(=O)C2(C(=O)Nc3ccc(C(C)C)cc3)CC2)cc1`, for which the survival is 64% (inactive).
Turning to `Cc1cc(OCC(O)CN2CCN(c3cccc(Cl)c3)CC2)ccc1Cl` (configuration not stated), the survival was 0% (active).
In the case of `O=c1c2ccccc2n(Cc2cccc(Cl)c2)c(=O)n1Cc1ccccc1`, the survival was 96% (inactive).
The result for `Cc1ccc(NC(=O)N2CCC(CN3CCC(C)CC3)CC2)cc1F` reads 82% (inactive).
In the case of `Cc1ccccc1Nc1c(-c2ccc(N3CCOCC3)cc2)nc2cccc(C)n12` it was 59% (inactive); in that of `CCc1ccccc1N1CC(c2nc3ccccc3n2CCCCOc2ccccc2OC)CC1=O` (configuration not stated), 93% (inactive).
In the case of `Cc1cccc(N2CCN(Cc3nnc(-c4ccc5c(c4)OCO5)o3)CC2)c1C` it was 83% (inactive).
For `COc1ccc(Br)cc1[C@@H]1Nc2ccc(C(=O)O)cc2[C@@H]2C=CC[C@@H]21`, the survival is 65% (inactive).
Regarding `O=S(=O)(NCc1ccc(F)cc1)c1ccc2[nH]c3c(c2c1)CCCCC3`, the survival is 55% (inactive).
As to `COc1ccccc1CNC(=O)C1CCN(S(=O)(=O)c2cn(C)cn2)CC1`, the survival was -3% (active).
The result for `O=C(Nc1ccccc1C(F)(F)F)c1cc(-c2ccc3c(c2)OCCO3)on1` reads 113% (inactive).
With `Cc1cccc(N2CCN(CCCNC(=O)Cn3ncc4c([nH]c5ccccc54)c3=O)CC2C)c1` (configuration not stated), the survival is 101% (inactive).
In the case of `Cc1ccc(C)c(Cn2c(=O)cc(C)c3c(C)nn(C)c32)c1` it was 63% (inactive).
The result for `Cc1nn2c3c(cnc2c1-c1ccc(Cl)cc1)C(=O)CC(c1ccc(C(C)C)cc1)C3` (configuration not stated) reads 78% (inactive).
The result for `CSc1nnc2c(n1)OC(c1cccc(O)c1Cl)Nc1ccccc1-2` (configuration not stated) reads 71% (inactive); that for `COc1ccc(N2CCN(C(=O)Cn3cnc4nc5c(cc4c3=O)CCCC5)CC2)cc1`, 78% (inactive); that for `CCOc1ccccc1-c1nc(-c2ccc(-c3ccccc3)nc2OCC)no1`, -1% (active).
As for `CCOc1ccc(C(c2c(O)cc(C)n(Cc3ccco3)c2=O)N2CCN(C)CC2)cc1` (configuration not stated), the survival is 66% (inactive).
Regarding `Cc1csc2nc(COC(=O)c3ccccc3NC(=O)c3ccc(F)cc3)cc(=O)n12`, the survival is 14% (active).
As to `CCOC(=O)c1c(Nc2cccc(O)c2)nnc(-c2ccccc2)c1-c1ccccc1`, the survival was 44% (inactive).
With `CCC(=O)n1c2c(c3ccccc31)Nc1ccccc1N2`, the survival is 105% (inactive).
Turning to `CCc1c(C)nc2nncn2c1Nc1cccc(C)c1`, the survival is 91% (inactive).
Take `CCN(CC)C(=O)c1sc2c(c1C)c(=O)n(-c1ccc(C)c(C)c1)c(=O)n2Cc1cc(=O)n2c(C)cccc2n1`: the survival was 22% (inactive).
Regarding `CNC(=O)N(O)C1N(c2ccccc2)C(=S)SC1(C)C` (configuration not stated), the survival is 109% (inactive).
In the case of `CCOC(=O)c1cccc(NS(=O)(=O)c2cc(Br)cc3c2N(C(=O)C2CC2)CC3)c1` it was 151% (inactive); in that of `COc1ccc(-c2nc3ccccc3o2)cc1NC(=O)CSc1ccc(Cl)cc1`, 73% (inactive).
On to `CCc1ccccc1N(CC)C(=O)c1cc2c(s1)-c1ccccc1SC2`, for which the survival is -1% (active).
The result for `CC1CC(C)N(C(=O)c2cc(-c3ccccc3)on2)C(C)C1` (configuration not stated) reads 129% (inactive); that for `Cc1cccc(Cn2c(SCc3ccc(C(=O)NCc4cccs4)cc3)nc3ccncc32)c1`, 84% (inactive).
